This note sets out measurements from PubChem BioAssay AID1053126 (Broad Institute, 2014).

Results with a measured potency or affinity are listed apart. Activity calls are given as the source filed them.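 The calls were made as follows: active = cell killing with a fitted half-effect concentration at or below twice the top valid dose; inconclusive = flat curve with 30 to 70 percent drop, or poor fit; inactive = the rest.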

The nature of the assay: viability loss in HEK293T kidney cells – cell-based, ATP luminescence, cherry-pick, set 6, cytotoxicity control, dose response (AID 1053126). The note with it: CellTiter-Glo ATP luminescence, 72 h; series mostly up to 26 µM. In general terms: Cellular ATP, detected with luciferase, serves as a proxy for viable cell number.
In the case of `COc1c(Cl)cc(-c2noc(C)c2C(=O)NCc2ccc3c(c2)OCO3)cc1Cl`, the result was inactive.
Next, `CSc1ccc(Cl)c(C(=O)N2CCOc3ccccc32)c1`: “inactive”; `CSc1ccc(Cn2c(C)c(C(=O)NCc3cccc(Cl)c3)sc2=O)cc1`: “inactive”; `C#CCOc1ccc(C2C(C#N)=C(N)Oc3cc(O)ccc32)cc1` (stereo not drawn): “inactive”.
Take `Cn1c(=N)c(S(=O)(=O)c2ccccc2)cc2c(=O)n3ccccc3nc21`: the compound was classed as inactive.
In the case of `O=C(O)c1cccc(NC(=O)c2cn(-c3ccccc3)nc2-c2cccc(Br)c2)c1` it was “inactive”.
In the case of `O=C(c1cccc(Cl)c1)N1CCC(=O)N(C(COCc2ccccc2)Cc2ccccc2)CC1` (stereo not drawn) it was “inactive”.
Next, `COc1ccc(S(=O)(=O)N2CCCC2CNC(=O)C(=O)NC2CCCC2)cc1` (stereo not drawn): “inactive”.
`Cc1nc(CCNC(=O)Cc2ccc(Cl)cc2)cs1`: the compound was classed as inactive.
In the case of `Cc1noc(C)c1-c1ccc(C(=O)NCCc2ccccc2)c2occc12` it was “inactive”; in that of `CCOc1ccc(C(=O)c2cc3ccc(O)cc3oc2=O)cc1`, “inactive”; in that of `Cc1cc(-n2c(=O)c(C#N)cc3c(=O)n4ccccc4nc32)no1`, “inactive”.
In the case of `Cc1ccc(S(=O)(=O)c2cc3c(=O)n4ccccc4nc3n(C)c2=N)cc1`, the result was inactive.
In the case of `CC(C)OCCCn1c(=N)c(C(N)=S)cc2c(=O)n3ccccc3nc21` it was “inactive”; in that of `Cc1cccn2c(=O)c3cc(C(N)=S)c(=N)n(CCCOC(C)C)c3nc12`, “inactive”; in that of `CCOC(=O)c1cc(-c2ccccc2)sc1NC(=O)CSc1nnc(N)s1`, “inactive”.
Turning to `CC(C)CCn1c(CN2CC(C)OC(C)C2)nc2c1c(=O)n(C)c(=O)n2C` (stereo not drawn), the outcome was inactive.
Next, `CN1c2ccc(Cl)cc2C(=O)NC1C1CC=CCC1` (stereo not drawn): “inactive”; `Cc1cc(OC(=O)c2ccccc2Cl)ccc1N1C(=O)CCC1=O`: “inactive”.
In the case of `CC(C)N1CCc2c(sc(NC(=O)Cc3ccccc3)c2C#N)C1` it was “inactive”; in that of `COc1cc(C2C3=C(CC(C)(C)CC3=O)N(C)C3=C2C(=O)CC(C)(C)C3)cc(Br)c1O`, “inactive”; in that of `CCN(c1ccccc1)S(=O)(=O)c1ccc(OC)c(NC(=O)CN(C)C)c1`, “inactive”.
Next, `CC(C)C(=O)Nc1sc2c(c1C(N)=O)CCN(Cc1ccccc1)C2`: “inactive”.
In the case of `CCN(CC)c1ccc2cc(C#N)c(=O)oc2c1`, the compound was classed as inactive.
In the case of `COCCN1C=C(C(=O)OC)C(c2ccc(Cl)cc2)C(C(=O)OC)=C1` it was “inactive”; in that of `C=Cc1ccc(Cn2c(C)c(C(=O)NCc3cccc(C)c3)sc2=O)cc1`, “inactive”; in that of `CCOC(=O)c1cc2c(=O)n3ccccc3nc2n(C(C)C)c1=NC(=O)c1ccco1`, “inactive”.
Next, `O=C(O)C1=CC[C@@H](c2ccc(Cl)cc2)N(S(=O)(=O)c2ccc(Cl)cc2)[C@H]1c1ccc(F)cc1`: “inactive”; `O=C(CCCn1c(=O)c2sccc2n(Cc2cc(=O)n3ccccc3n2)c1=O)NCc1ccco1`: “inactive”; `O=C(/C=C/c1ccccc1)C1=C(O)C(=O)N(CCO)C1c1ccc2c(c1)OCO2` (stereo not drawn): “inactive”.
In the case of `CCOc1ccc(S(=O)(=O)Nc2ccc(C(=O)N(CC)CC(=O)NCc3cccs3)cc2)cc1` it was “inactive”.
For the compound `CCCOc1ccccc1/C=C1\SC(N)=NC1=O`, the result was inactive.
Next, `O=C(O)[C@@H]1CCCN1S(=O)(=O)c1cccc(S(=O)(=O)N2CCC[C@H]2C(=O)O)c1`: “inactive”; `CCOc1ccc(-n2c(SCC(=O)Nc3nccs3)nnc2-c2ccoc2C)cc1`: “inactive”; `CCC(C)NC(=S)N1CCN(Cc2ccc3c(c2)OCO3)CC1` (stereo not drawn): “inactive”.
With `CCN(CC)Cc1c(O)c(Cl)cc2c(C)cc(=O)oc12`, the compound was classed as inactive.
On to `Cc1nc2ccc(S(=O)(=O)Nc3ccc(-c4nc5cccnc5s4)cc3)cc2s1`, for which the compound was called inactive.
In the case of `C[C@H](NC(=O)c1nc[nH]c1C(=O)N[C@@H](Cc1ccccc1)C(=O)OC(C)(C)C)C(=O)OCc1ccccc1`, the call was inactive.
